Source: PubChem BioAssay (Tox21)
Where “and” joins values, the source holds several entries; their conditions need not be identical. Equal values may be shown once. Records with an inconclusive call do not appear. Where a call stands in place of a potency, no number is given. Values without a mark were called inactive. Calls of active or inactive are those of the source. The call rests on the fitted dose curve; in most records, active means well fitted cell-killing curve with a large enough effect in the repeat runs; inconclusive means weak or mixed curves, or effect the other way; inactive means no such curve, though single readings can be large or run the other way.
Potency means the concentration at half of the fitted maximal effect.

Experiment: Caspase-3/7 induction in CHO-K1 cells by small molecules, qHTS cell viability counter screen (AID 1346979); further: nearly all actives have a fitted effect of over 35% in size
Conditions: CellTiter-Fluor fluorescence, 17 h; series mostly up to 92.4 µM
Source text: National Center for Advancing Translational Sciences [NCATS]
NIH Chemical Genomics Center [NCGC]
U.S. Environmental Protection Agency [EPA]
National Institutes of Environmental Health Sciences [NIEHS]
National Toxicology Program [NTP]
U.S. Food and Drug Administration [FDA]
Apoptosis is a process of programmed cell death and plays a central role in the development of multicellular organisms. It is a highly regulated process and induces cell death by activating caspases, which are the members of cysteine aspartic acid-specific protease (caspase) family. Caspases involved in apoptosis are classified by their mechanism of action as initiator caspases (caspase-2, -8, -9 and -10) and executioner caspases (caspase-3, -6, and -7). Inhibition of apoptosis results in number of cancers, autoimmune diseases, inflammatory diseases and viral infection. To identify small molecule compounds that induce apoptosis, a homogeneous, luminescent Caspase-Glo 3/7 assay was used. Wild type CHO-K1 cells were used to screen Tox21 libraries for identifying caspase-3/7 activity inducers. Also cytotoxicity of the compounds was tested in parallel by measuring the cell viability using CellTiter-Fluor assay system in the same wells.
Tox21 Assay Protocol Summary:
CHO-K1 cells were dispensed at 1,500 per well in 5uL of culture medium into white solid bottom 1536-well plates (Corning Life Sciences, Corning, NY) using a Multidrop Combi (Thermo Scientific, Waltham, MA) dispenser. The assay plates were incubated at 37 C and 5% CO2 for 5hr, and then 23nL of compounds dissolved in DMSO and positive control were transferred using a Pintool station (Wako, San Diego, CA). The assay plates were incubated at 37C and 5% CO2 for 17hr. For cytotoxicity read, after 16hr incubation at 37C, 1uL CellTiter-Fluor reagent (Promega Corporation, Madison, WI) was added to each well of the assay plates using Flying Reagent Dispenser (FRD, Aurora Discovery, San Diego, CA). After 1hr incubation at 37C and 5% CO2, the fluorescence signal was quantified using a ViewLux plate reader (PerkinElmer, Shelton, CT).
C/C(=C(\CCOP(=O)(O)O)SC(=O)c1ccccc1)N(C=O)Cc1cnc(C)nc1N showed an activity change, negative = cytotoxicity of 2.5% [at 8.39 µM]. With CCCCCCCCCc1ccc(OCCOCCO)cc1 the Potency was 18.1 µM (active). For C[Si](C)(CCCN)O[Si](C)(C)CCCN, the Potency was “inactive”. In the case of O=C1OC(=O)C2C3C=CC(C3)C12 (stereo not given), the Potency is reported as “inactive”. With Cc1nn(C)c(Oc2ccccc2)c1/C=N/OCc1ccc(C(=O)OC(C)(C)C)cc1 the Potency was 0.0154 µM (active). With COc1ccc(C)cc1[N+](=O)[O-] the Potency was “inactive”. With Cc1ccc(C(=O)Oc2ccc(C(O)CNC(C)(C)C)cc2OC(=O)c2ccc(C)cc2)cc1 (stereo not given) the Potency was 29.8 µM (active). In the case of OCCNCc1ccccc1, the Potency is reported as “inactive”. For CCN(CC)CCNC(=O)c1cc(Br)c(N)cc1OC, the Potency was “inactive”. For CC1=CC=C(C(C)C)CC1, the Potency was “inactive”. In the case of C[N+]1(CC2COC(c3ccccc3)(C3CCCCC3)O2)CCCCC1 (stereo not given), the Potency is reported as “inactive”. In the case of NC(=O)C(c1ccccc1)(c1ccccc1)[C@@H]1CCN(CCc2ccc3c(c2)CCO3)C1, the Potency is reported as “inactive”. With CCO[C@H](Cc1ccc(OCCc2ccc(OS(C)(=O)=O)cc2)cc1)C(=O)O the Potency was “inactive”. NCC(=O)O gave an activity change, negative = cytotoxicity of 7.68% [at 19 µM]. In the case of NCC(=O)CCC(=O)O, the Potency is reported as “inactive”. In the case of Cc1cc(N)c2cc(NC(=O)Nc3ccc4nc(C)cc(N)c4c3)ccc2n1, the Potency is reported as “inactive”. For OCCN1CCN(CCCN2c3ccccc3C=Cc3ccccc32)CC1, the Potency was “inactive”. With CCn1cc(C(=O)O)c(=O)c2cnc(N3CCNCC3)nc21 the Potency was “inactive”. For O[C@@H](COc1cccc2ncccc12)CN1CCN(C2c3ccccc3[C@@H]3[C@H](c4ccccc42)C3(F)F)CC1 (stereo not given in full), the Potency was 16.8 µM (active). In the case of CCOC(=O)Cc1cccc2ccccc12, the Potency is reported as “inactive”. With CCC(C)(C)CC the Potency was “inactive”. In the case of C=C(C)C(=O)OCC, the Potency is reported as “inactive”. For CCCCC/C=C\C/C=C\CCCCCCCC(=O)NC(C)c1ccccc1 (stereo not given), the Potency was 26.6 µM (active). With O=C1CCCCCCCCCCCC(=O)OCCO1 the Potency was “inactive”. For Cc1ccc(N=Nc2c(O)c(C(=O)O)cc3ccccc23)c(S(=O)(=O)O)c1, the Potency was 23.6 µM (active). With c1ccc(CNCCNCc2ccccc2)cc1 the Potency was “inactive”. With CCCn1cnc2c1c(=O)n(CCCCC(C)=O)c(=O)n2C the Potency was “inactive”. For CC1(c2ccccc2)OC(C(=O)O)=CC1=O (stereo not given), the Potency was “inactive”. For CCNc1cc(O)ccc1C, the Potency was 60.4 µM (active). With CCC(CC)Nc1ccc(C)c(C)c1 the Potency was “inactive”. With Cc1cccc(C)c1OCC(=O)N[C@@H](Cc1ccccc1)[C@@H](O)C[C@H](Cc1ccccc1)NC(=O)[C@H](C(C)C)N1CCCNC1=O the Potency was 26.6 µM (active). For CCCC(=O)Nc1ccc(O)c(C(C)=O)c1, the Potency was “inactive”. With O=C1c2ccccc2S(=O)(=O)N1CCCCN1CCN(c2ncccn2)CC1 the Potency was “inactive”. In the case of CN(Cc1ccc(C(C)(C)C)cc1)Cc1cccc2ccccc12, the Potency is reported as “inactive”. With CC1=CC[C@H](C(C)C)C=C1 the Potency was “inactive”. For CCCCCC[C@@H](O)C/C=C\CCCCCCCC(=O)OC, the Potency was “inactive”. In the case of COc1cc(Cl)ccc1Oc1ccc(Cl)cc1Cl, the Potency is reported as “inactive”. In the case of C=CC(=O)OCCOCCOCCOCCOC(=O)C=C, the Potency is reported as 8.68 µM (active) and 13.6 µM (active). With CCCCCCCCCCCCN1CCCCCC1=O the Potency was “inactive”. In the case of Cc1cc(C(=O)O)ccc1[N+](=O)[O-], the Potency is reported as “inactive”.
